ChEMBL document CHEMBL3988442, “University of Dundee, Small-Polar-MMV Screening Library” (2021)
For some assays here: Measured potencies and affinities stand elsewhere.

What was measured:
Parameters in all cases: scale not given: direction of the effect not stated beside the values
[1] = target: Protein translocase subunit SecA (Escherichia coli (strain K12)) (UniProt P10408); assay: Assay to Identify E. coli SecA ATPase Inhibitors; format: functional; details: 30 µM
[2] = target: T1, Ubiquitin-activating enzyme e1, putative (Leishmania donovani (strain BPK282A1)) (UniProt E9BSI1); assay: Leishmania donovani Ubiquitin Activating Enzyme (LdE1); format: functional; details: 30 µM
T1 sequence (whole entry): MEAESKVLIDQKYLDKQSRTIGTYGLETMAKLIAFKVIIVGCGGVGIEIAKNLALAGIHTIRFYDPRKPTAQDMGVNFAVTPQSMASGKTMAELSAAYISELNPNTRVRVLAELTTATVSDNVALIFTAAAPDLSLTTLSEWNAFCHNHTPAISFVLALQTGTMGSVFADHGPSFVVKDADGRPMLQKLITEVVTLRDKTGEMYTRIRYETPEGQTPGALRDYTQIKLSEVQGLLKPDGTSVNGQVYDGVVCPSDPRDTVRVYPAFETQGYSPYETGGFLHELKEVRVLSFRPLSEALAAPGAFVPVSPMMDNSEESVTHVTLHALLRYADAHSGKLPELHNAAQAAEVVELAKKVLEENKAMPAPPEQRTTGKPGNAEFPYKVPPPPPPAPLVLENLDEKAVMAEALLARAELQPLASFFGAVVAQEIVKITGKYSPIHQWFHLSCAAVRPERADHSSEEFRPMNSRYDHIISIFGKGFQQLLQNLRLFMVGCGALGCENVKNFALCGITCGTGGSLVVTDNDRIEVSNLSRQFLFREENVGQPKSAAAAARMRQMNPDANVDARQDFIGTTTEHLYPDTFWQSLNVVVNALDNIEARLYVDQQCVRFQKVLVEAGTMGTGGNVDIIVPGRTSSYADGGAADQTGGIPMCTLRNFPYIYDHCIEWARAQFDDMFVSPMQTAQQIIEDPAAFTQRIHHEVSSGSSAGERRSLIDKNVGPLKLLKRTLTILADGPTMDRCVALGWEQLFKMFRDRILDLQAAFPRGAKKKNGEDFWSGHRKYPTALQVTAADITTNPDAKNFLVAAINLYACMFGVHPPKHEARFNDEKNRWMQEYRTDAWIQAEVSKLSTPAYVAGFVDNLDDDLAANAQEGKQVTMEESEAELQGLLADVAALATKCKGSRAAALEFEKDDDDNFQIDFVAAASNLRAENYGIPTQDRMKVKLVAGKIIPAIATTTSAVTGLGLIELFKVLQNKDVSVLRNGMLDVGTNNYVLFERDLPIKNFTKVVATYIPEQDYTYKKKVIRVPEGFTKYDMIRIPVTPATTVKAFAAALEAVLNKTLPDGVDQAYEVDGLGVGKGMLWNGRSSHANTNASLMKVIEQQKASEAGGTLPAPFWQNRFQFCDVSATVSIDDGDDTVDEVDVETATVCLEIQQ

[3] = target: AMP-activated protein kinase, AMPK (Homo sapiens) (UniProt P54646+O43741+P54619+Q9UGJ0+Q9Y478+Q13131+Q9UGI9); assay: AMP-dependent Kinase enzyme assay. An in vitro enzyme assay that detects ADP turnover that is directly proportional to AMPK activity. This uses naive AMPK that is activated during the assay with MK-8722; format: functional; details: 30 µM
[4] = target: Sialic acid-binding Ig-like lectin 9 (Homo sapiens) (UniProt Q9Y336); assay: Hs-Siglec9 ALPHAscreen SOP 20170721; details: 10 µM
Trypanosoma cruzi = assay: Trypanosoma cruzi phosphomannomutase and mannose-1-phosphate guanylyltransferase assay; format: functional; details: 10 µM
[5] = target: T2, Arginase-2, mitochondrial (Homo sapiens) (UniProt P78540); assay: in vitro enzyme assay to detect the production of urea directly proportional to the activity of Arginase II; format: functional; details: 33.3 µM; note: in the data most compounds retested in dose-response had high values
T2 sequence (whole entry): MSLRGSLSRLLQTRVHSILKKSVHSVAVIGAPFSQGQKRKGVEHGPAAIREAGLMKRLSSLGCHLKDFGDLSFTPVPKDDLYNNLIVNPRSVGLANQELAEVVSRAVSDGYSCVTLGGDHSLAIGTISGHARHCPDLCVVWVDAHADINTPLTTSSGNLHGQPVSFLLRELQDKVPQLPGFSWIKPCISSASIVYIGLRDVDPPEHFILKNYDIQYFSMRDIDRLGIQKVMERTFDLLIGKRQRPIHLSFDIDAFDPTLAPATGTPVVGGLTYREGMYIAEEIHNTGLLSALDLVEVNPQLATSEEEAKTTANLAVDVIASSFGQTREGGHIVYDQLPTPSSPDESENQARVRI

[6] = target: T3, Proteasome subunit beta (Trypanosoma cruzi) (UniProt O96673); assay: Trypanosoma cruzi proteasome chymotrypsin-like activity (TcProtChymo) assay.; note: in the data most compounds retested in dose-response had high values; format: functional; details: 9.37 µM
T3 sequence (whole entry): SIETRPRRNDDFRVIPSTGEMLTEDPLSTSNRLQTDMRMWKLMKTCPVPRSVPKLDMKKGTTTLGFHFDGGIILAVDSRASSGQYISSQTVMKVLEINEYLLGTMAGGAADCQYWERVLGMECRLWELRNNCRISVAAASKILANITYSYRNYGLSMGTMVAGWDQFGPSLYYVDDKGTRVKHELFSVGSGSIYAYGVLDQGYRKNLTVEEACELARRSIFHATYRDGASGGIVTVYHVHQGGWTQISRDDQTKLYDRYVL

Homo sapiens = species on record: Homo sapiens; assay: To identify inhibition of the IFN signalling (Jak-Stat) pathway via expression of an eGFP reporter gene under the control of an IFN-stimulated response element (ISRE) containing MxA promoter.; format: functional; details: 30 µM
[7] = target: T4, Tyrosyl-tRNA synthetase, putative (Trypanosoma cruzi (strain CL Brener)) (UniProt Q4DSP6); assay: Trypanosoma cruzi tyrosyl tRNA synthetase (TcYRS) _High Tyrosine SOP; format: functional; details: 30 µM; note: in the data most compounds retested in dose-response had high values
T4 sequence (whole entry): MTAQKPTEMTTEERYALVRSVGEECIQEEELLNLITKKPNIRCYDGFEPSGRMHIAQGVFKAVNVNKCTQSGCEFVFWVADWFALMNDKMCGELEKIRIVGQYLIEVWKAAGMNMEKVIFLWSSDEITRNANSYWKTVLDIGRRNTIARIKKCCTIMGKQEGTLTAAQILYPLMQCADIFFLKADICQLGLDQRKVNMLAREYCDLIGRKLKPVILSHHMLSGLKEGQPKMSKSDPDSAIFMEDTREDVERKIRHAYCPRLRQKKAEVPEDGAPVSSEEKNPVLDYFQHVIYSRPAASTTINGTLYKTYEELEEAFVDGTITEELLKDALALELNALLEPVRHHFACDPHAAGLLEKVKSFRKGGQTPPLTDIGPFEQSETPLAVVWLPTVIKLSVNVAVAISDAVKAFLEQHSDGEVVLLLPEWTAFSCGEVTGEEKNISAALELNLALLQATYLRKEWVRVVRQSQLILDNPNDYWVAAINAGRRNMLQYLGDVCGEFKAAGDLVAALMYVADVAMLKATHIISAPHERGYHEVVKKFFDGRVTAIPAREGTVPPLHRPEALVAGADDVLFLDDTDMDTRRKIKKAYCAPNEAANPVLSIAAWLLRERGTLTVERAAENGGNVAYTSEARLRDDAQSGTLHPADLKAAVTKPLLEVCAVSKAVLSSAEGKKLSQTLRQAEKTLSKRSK

[8] = target: T4, Tyrosyl-tRNA synthetase, putative (Trypanosoma cruzi (strain CL Brener)); assay: Trypanosoma cruzi tyrosyl tRNA synthetase (TcYRS) SOP; format: functional; details: 30 µM
[9] = target: Chromo domain-containing protein 1 (Saccharomyces cerevisiae (strain ATCC 204508 / S288c) (Baker's yeast)) (UniProt P32657); assay: ScCHD-1 Enzyme Inhibition Assay; format: functional; details: 30 µM; note: in the data most compounds retested in dose-response had high values
Chain of Chromo domain-containing protein 1 (Saccharomyces cerevisiae (strain ATCC 204508 / S288c) (Baker's yeast)) (P32657 whole entry, the tested form may be a part): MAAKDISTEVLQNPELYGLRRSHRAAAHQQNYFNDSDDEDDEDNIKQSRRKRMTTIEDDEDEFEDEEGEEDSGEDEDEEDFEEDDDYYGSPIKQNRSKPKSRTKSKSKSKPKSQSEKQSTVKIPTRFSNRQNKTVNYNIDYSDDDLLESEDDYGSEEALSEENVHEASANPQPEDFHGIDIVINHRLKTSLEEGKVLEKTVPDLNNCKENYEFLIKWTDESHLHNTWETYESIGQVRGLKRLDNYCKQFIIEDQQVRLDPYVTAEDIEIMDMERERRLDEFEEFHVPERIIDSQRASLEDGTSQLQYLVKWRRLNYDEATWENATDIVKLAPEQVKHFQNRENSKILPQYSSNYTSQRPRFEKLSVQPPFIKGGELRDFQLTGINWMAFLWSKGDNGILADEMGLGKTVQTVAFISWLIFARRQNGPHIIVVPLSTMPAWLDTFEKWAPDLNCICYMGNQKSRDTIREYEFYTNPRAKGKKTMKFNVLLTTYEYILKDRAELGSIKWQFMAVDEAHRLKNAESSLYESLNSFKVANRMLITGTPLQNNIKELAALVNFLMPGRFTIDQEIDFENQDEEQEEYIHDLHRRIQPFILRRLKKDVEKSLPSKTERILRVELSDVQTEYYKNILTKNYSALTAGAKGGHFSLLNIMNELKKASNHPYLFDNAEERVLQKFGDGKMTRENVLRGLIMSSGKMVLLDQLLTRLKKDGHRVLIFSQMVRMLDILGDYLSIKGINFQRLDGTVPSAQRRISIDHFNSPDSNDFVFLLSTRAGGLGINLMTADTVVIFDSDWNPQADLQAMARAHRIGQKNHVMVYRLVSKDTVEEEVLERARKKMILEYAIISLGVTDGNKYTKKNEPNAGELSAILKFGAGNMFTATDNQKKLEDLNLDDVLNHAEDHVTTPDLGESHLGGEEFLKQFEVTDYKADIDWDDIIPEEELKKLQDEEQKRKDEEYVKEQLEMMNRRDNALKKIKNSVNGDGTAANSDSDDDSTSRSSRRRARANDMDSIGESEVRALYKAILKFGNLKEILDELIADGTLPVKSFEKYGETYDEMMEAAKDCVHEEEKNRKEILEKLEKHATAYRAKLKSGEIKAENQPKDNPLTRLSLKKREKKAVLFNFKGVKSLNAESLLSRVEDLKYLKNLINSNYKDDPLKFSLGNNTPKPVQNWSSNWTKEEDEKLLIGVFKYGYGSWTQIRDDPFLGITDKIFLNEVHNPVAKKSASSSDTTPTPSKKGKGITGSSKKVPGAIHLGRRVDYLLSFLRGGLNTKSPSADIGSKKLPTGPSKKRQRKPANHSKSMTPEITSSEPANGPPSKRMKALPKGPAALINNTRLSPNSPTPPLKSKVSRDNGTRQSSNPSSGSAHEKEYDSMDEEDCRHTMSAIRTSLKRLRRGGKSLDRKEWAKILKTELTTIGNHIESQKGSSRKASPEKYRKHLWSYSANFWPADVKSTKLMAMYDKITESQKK

Chain of Protein translocase subunit SecA (Escherichia coli (strain K12)) (P10408 whole entry): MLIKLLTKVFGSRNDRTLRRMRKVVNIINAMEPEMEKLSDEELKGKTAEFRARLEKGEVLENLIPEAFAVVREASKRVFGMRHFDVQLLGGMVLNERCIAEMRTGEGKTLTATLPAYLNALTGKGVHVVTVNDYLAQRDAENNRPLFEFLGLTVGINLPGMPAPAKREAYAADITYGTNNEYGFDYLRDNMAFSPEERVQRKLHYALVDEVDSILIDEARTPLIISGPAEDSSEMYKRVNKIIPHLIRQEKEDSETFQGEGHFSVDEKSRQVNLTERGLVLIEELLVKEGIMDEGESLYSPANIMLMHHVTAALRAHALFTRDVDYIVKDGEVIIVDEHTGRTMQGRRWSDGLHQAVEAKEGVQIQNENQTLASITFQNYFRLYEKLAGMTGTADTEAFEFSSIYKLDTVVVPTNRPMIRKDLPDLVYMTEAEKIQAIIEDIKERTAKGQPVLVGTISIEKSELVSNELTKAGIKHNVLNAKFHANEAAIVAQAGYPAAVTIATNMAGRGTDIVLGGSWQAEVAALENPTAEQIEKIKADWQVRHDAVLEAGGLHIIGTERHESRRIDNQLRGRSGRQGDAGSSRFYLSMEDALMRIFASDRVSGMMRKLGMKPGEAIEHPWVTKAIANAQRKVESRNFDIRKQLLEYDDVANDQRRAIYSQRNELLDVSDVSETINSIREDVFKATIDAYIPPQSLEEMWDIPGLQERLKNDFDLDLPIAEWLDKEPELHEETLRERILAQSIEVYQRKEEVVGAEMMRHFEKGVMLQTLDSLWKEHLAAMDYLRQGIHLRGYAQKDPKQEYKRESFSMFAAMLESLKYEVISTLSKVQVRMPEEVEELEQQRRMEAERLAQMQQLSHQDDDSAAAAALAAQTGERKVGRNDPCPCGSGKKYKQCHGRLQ
Chain of Sialic acid-binding Ig-like lectin 9 (Homo sapiens) (Q9Y336 whole entry): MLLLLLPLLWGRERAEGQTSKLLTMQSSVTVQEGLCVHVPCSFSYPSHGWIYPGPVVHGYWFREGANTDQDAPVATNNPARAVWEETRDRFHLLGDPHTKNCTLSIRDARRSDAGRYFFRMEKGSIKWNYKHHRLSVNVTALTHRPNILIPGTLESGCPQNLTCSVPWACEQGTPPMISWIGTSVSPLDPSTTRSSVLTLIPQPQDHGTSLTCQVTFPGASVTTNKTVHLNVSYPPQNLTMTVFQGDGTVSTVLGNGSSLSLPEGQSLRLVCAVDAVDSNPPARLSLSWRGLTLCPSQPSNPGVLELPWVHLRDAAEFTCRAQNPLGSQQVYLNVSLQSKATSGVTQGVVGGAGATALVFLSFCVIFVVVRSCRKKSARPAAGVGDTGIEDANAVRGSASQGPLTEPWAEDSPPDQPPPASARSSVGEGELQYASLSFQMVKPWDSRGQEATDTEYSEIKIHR

Structure (SMILES)	Percent Effect [1]	Percent Effect [2]	Percent Effect [3]	Percent Effect [4]	Percent Effect (Trypanosoma cruzi)	Percent Effect [5]	Percent Effect [6]	Percent Effect (Homo sapiens)	Percent Effect [7]	Percent Effect [8]	Percent Effect [9]
CN1CCOC(CN(C(=O)CC2CCCC2)c2nccs2)C1 (configuration not stated)	-0.692%	0%	6.23%	8.01%	0.464%	-4.25%	-2.69%	7.78%	-3.96%	-6.1%	2.72%
CCN(Cc1ccc2c(c1)OCO2)C(=O)c1ccc(C)[nH]c1=O	-4.38%	13.2%	-8.05%	-3.99%	11.5%	-1.92%	11.9%	15.1%	10.3%	19.5%	-15.7%
Cc1ccc([C@]2(O)CC[C@H]3CN(Cc4cccc(Cl)c4Cl)C[C@H]32)nc1	-2.93%	12.2%	12.6%	-9.17%	1.98%	-0.232%	17.8%	51.4%	9.68%	16.9%	-15.7%
CC(CNC(=O)N1CCN(c2cnccn2)CC1)Cc1cccs1 (configuration not stated)	-2.51%	2.7%	6.5%	15.7%	-1.95%	-1.67%	10.6%	-1.65%	0.99%	-6.1%	0.413%
CN(C)CC1CN(CCOc2cccc(C#N)c2)CCO1 (configuration not stated)	-2.7%	-5.26%	-2.16%	-5.38%	-4.95%	5.75%	-8.71%	-3.58%	1.48%	3.7%	4.04%
CN(C)C(=O)N1C[C@H](Oc2ccccn2)[C@H]2OCCC[C@H]21	0.276%	0%	4.78%	2.55%	-2.27%	0.645%	3.65%	-2.96%	3.17%	3.85%	-3.5%
O=C(c1cccn1Cc1cccs1)N1CCCC1Cn1cccn1 (configuration not stated)	-1.97%	-23.7%	-2.11%	10.5%	8.68%	-4.68%	8.38%	-4.07%	0.493%	6.17%	3.37%
CCC1CCCN(C(=O)Cc2csc(-c3ncccn3)n2)C1 (configuration not stated)	-2.19%	21.1%	0.0664%	-8.02%	5.26%	-1.92%	24.1%	25.1%	5.39%	17.1%	-12.4%
CCc1nc(C2CCCN(C(=O)c3cccc4c3ccn4C)C2)no1 (configuration not stated)	-2.43%	-5.41%	1.08%	3.25%	5.29%	-6.47%	5.92%	17.1%	3.96%	3.66%	-0.759%
Cc1cc(-c2cnc(N3CCNC(=O)C3)nc2-c2ccc(C)o2)on1	-8.2%	21.3%	3.79%	11.1%	1.38%	-6.76%	11.4%	29.2%	5.32%	11.5%	-16.5%
O=C(NCC1(CO)CC1)c1cccc2ccccc12	-5.68%	2.74%	20.9%	-5.02%	-4.9%	-0.455%	10.7%	0.244%	6.45%	2.5%	-1.94%
CC(=O)Nc1nc(C(=O)Nc2ccc(N3CCCCC3)nc2)cs1	-1.91%	-3.8%	22.9%	0.734%	-3.18%	-1.5%	10.6%	11.2%	9.38%	10.1%	-11.6%
Cc1noc2ncc(C(=O)NCC3CCN(C(C)C)C3)cc12 (configuration not stated)	-2.65%	2.63%	2.21%	2.67%	-6.58%	4.21%	4.34%	4.5%	-0.49%	4.88%	3.24%
CCc1noc(CN(C)Cc2ccc(N3CCCCC3)cc2)n1	-2.48%	2.6%	0.261%	13%	3.83%	15.2%	13.5%	5.54%	-6.45%	-8.64%	-6.82%
Cn1cc(Br)c(=O)c(NS(=O)(=O)c2ccc(F)cc2)c1	-0.436%	2.7%	-1.93%	10.6%	5.41%	-0.476%	10.5%	2.64%	2.65%	12.2%	-2.91%
O=C1CN(Cc2nnc(-c3ccc(Br)cc3)o2)CCN1	0.69%	18.1%	-9.97%	2.35%	2.04%	-1.77%	15.6%	11.5%	2.1%	2.56%	-3.39%
COc1cc(CN2CC[C@@]3(CCCO3)[C@@H](O)C2)ccc1F	-3.6%	14.9%	6.46%	-2.68%	2.96%	0.696%	3.74%	-18.1%	6.45%	16.9%	-12.2%
Cc1cccc(CN2CCC3(CCCN(C(=O)NC4CC4)C3)C2=O)n1 (configuration not stated)	-0.773%	10.4%	-9.14%	-16.1%	-7.99%	5.81%	6.79%	11.4%	1.06%	1.28%	-9.83%
CCc1n[nH]c(C2CN(CCc3cccs3)CCO2)n1 (configuration not stated)	-7.68%	11.4%	-4.38%	-6.28%	3.38%	-1.94%	8.06%	-6.82%	2.08%	17.7%	-43.9%
C=C1c2ccccc2C(=O)N1CCC(=O)N1CCNC(=O)C1	-2.89%	15.8%	-1.19%	3.39%	-2.07%	6.51%	29.6%	-7.94%	6.37%	17.1%	-3.42%
Cn1cc(-c2cnc(N3CCOCC3)nc2)cc1C(=O)N1CCOCC1	-2.41%	13.3%	7.42%	1.64%	-0.984%	2.56%	1.32%	23.2%	6.38%	14.1%	-9.55%
O=C(CN1CCOC(Cn2cccn2)C1)NCCc1ccc(F)cc1 (configuration not stated)	-2.6%	2.7%	-6.61%	-1.28%	-3.25%	-0.554%	7.18%	5.31%	-0.99%	1.22%	13.8%
